# Assay results taken from PubChem BioAssay AID463213 (Sanford-Burnham Center for Chemical Genomics, 2010).
# In all, about 7,400 compounds went through this assay and about 4,100 (55%) were called active. The set was probably picked from earlier hits. Not all results are given here. Values without a mark were called inactive.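 How the source made its calls: active means inhibition of yeast growth at or above a set limit in either of two repeat tests at 20 µM; inactive means the rest.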
# Experiment: growth inhibitors of tim10-1 mutant yeast, confirmation, single concentration, luminescence, S. cerevisiae (AID 463213);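 further: tim10-1 mutant grown at permissive 25 °C to find synthetic lethal compounds; 0% = DMSO yeast wells and 100% = medium wells without yeast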
# Conditions: S. cerevisiae tim10-1 ts strain growth, BacTiter-Glo, 24 h; at 20 µM; active compounds read high
row,Compound,inhibition
1,CC(C)(CCl)C(=O)Nc1ccc(Sc2ccc(F)cc2)cc1,51.8% (active)
2,COc1ccc(N2CCN(C(=O)CCSCc3ccccc3F)CC2)cc1,16.8%
3,CCn1nccc1C(=O)Nc1ccc(Cl)c(Cl)c1,37.8% (active)
4,CN1CCN(c2ccccc2NC(=O)COc2ccc(C3CCCCC3)cc2)CC1,12.4%
5,COc1ccc(CNC(=O)/C(C#N)=C/c2cccc(OC)c2OC)cc1,78.2% (active)
6,C/C(=N\NC(=S)NCc1ccccc1)C1CCCCC1,26.9%
7,NS(=O)(=O)c1ccc(NC(=S)Nc2ccc(Br)c(Cl)c2)cc1,41.2% (active)
8,Cc1ccc(NC(=O)CCOc2ccccc2)cc1S(=O)(=O)Nc1ccccc1Cl,29.1%
9,O=C(/C=C/c1ccc(Cl)c([N+](=O)[O-])c1)c1ccc(O)cc1,48.3% (active)
10,O=C(/C=C/c1ccccc1)c1ccccc1O,56.2% (active)
11,COc1ccc2nc(Nc3nc4cc5c(cc4s3)OCCO5)sc2c1,1.5%
12,COc1ccc(C)cc1Nc1nc(C)nc2c1oc1ccccc12,25.5%
13,O=C(CCc1ccccc1)Nc1ncc([N+](=O)[O-])s1,25%
14,O=C(Oc1c(-c2ccco2)oc2ccccc2c1=O)c1cccnc1,42.6% (active)
15,Cc1ccc(-c2ccc(/C=C(\C#N)C(N)=S)o2)c([N+](=O)[O-])c1,48.3% (active)
16,O=C(c1cccc(C(=O)N2CCN(c3ccc(F)cc3)CC2)c1)N1CCN(c2ccc(F)cc2)CC1,27%
17,COc1ccccc1C1C(C#N)=C(N)Oc2c1c(-c1ccccc1)nn2-c1ccccc1 (stereo not given),21.8%
18,CCOC(=O)c1ccccc1N1C(=O)C2Sc3[nH]c(=O)sc3C(/C=C/c3ccccc3)C2C1=O (stereo not given),15.4%
19,Cc1[nH]c(=O)c(C(=O)/C=C/c2ccccc2)c2c1CCCC2,50.3% (active)
20,COc1cc(/C=C2/C(=O)ON=C2C)ccc1OCc1ccccc1F,26.9%
21,COc1ccc(/C=C/C2=CC(C)(C)NC(=S)N2)c(OC)c1,20.4%
22,Cc1ccccc1NCC(=O)N/N=C\c1ccc([N+](=O)[O-])s1,44.2% (active)
23,CNC(=O)c1csc(Cc2c(Cl)sc3ccc(Cl)cc23)n1,20.5%
24,S=C(NCc1ccc(Cl)cc1)NC12CC3CC(CC(C3)C1)C2,3.55%

row,Compound,inhibition
1,O=C(NCc1ccco1)c1cccn2c(=O)c3c4c(sc3nc12)CCCC4,42.4% (active)
2,CCCc1[nH]nc2c1C(c1ccc(Br)s1)C(C#N)=C(N)O2 (stereo not given),79.5% (active)
3,FC(F)(F)c1cccc(NC(=S)Nc2cccc(Cl)c2)c1,21.2%
4,COc1ccc(-n2cc(-c3ccccc3)c3c(=S)nc[nH]c32)cc1,34.4% (active)
5,CCOC(=O)C1=C(C)N=c2s/c(=C\C(=O)OC)c(=O)n2C1c1ccc(OC)cc1 (stereo not given),24.7%
6,CCc1ccc(-c2cc(C(=O)NCc3ccco3)c3ccccc3n2)s1,32.3% (active)
7,O=c1nc2s/c(=C\c3ccco3)c(=O)n2nc1Cc1ccccc1,66.9% (active)
8,O=C(c1cccs1)N(C(=O)c1cccs1)c1ccccn1,20.9%
9,Cn1c(-c2sccc2OCc2cccc(C(F)(F)F)c2)n[nH]c1=S,25.1%
10,COc1ccc2c(c1)cc1n2CCN=C1NN,27.9%
11,Fc1ccc(N2CCN(Cc3cnc(Oc4ccc(Br)cc4)s3)CC2)cc1,28.4%
12,O=C1c2ccccc2S(=O)(=O)N1CC(O)Cn1c2ccccc2c2ccccc21 (stereo not given),51.1% (active)
13,COC(=O)c1ccc(NC(=O)c2ccccc2NS(=O)(=O)c2ccccc2)cc1,19.4%
14,O=[N+]([O-])c1ccc2c(c1)Nc1nc3ccccc3nc1N2,70.2% (active)
15,Cc1ccc(S/C(=N\S(=O)(=O)c2ccc(Cl)cc2)c2ccccc2)cc1,35.6% (active)
16,CCNC(=S)N(CCc1c(C)[nH]c2ccc(C)cc12)Cc1ccco1,24.5%
17,CCOC(=O)c1c(-c2ccccc2)oc2cc(Br)c(O)cc12,39.4% (active)
18,Cc1ccc(C(=O)/C=C/c2c(C)nn(-c3ccccc3)c2Cl)cc1,38% (active)
19,COc1ccc(NCc2nnc(SCc3ccccc3)n2-c2ccc(OC)cc2)cc1,38.9% (active)
20,O=C(c1ccccc1)N1CCC(CC2CC(c3ccc(Cl)cc3)=NO2)(C(=O)NCC2CCCCC2)CC1 (stereo not given),34% (active)
21,CNC(=O)/C(C#N)=C/c1c(F)cccc1Cl,50.1% (active)
22,CCCCCC1CCC(c2nnc(SCC(C)=O)o2)CC1 (stereo not given),39.2% (active)
23,CC(Nc1nc(C(F)(F)F)nc2ccccc12)c1cccs1 (stereo not given),30.1% (active)
24,CCc1nc(C)cn1S(=O)(=O)c1cc([N+](=O)[O-])ccc1Cl,47.8% (active)

row,Compound,inhibition
1,Cc1nc2sc(C(=O)c3ccccc3)c(N)c2c2c1CCCC2,37.9% (active)
2,CN(C)N1C(N)=C(C#N)C(c2ccc(Br)cc2)C2=C1CCCC2=O (stereo not given),8.4%
3,COc1cccc(Cn2cnc3c([N+](=O)[O-])c(C)c(C)cc32)c1,25.6%
4,Cc1cccc(NC(=S)N2CCC(c3nc4ccccc4s3)CC2)c1,30.5%
5,COCCNC(=O)/C(C#N)=C/c1cccc(OCc2ccccc2)c1,70.2% (active)
6,S=C(NCCCc1ccccc1)Nc1ccc(Br)cc1,36.3% (active)
7,S=c1[nH]c2ccccc2c2ccccc12,7.95%
8,CN(C)CCCN(C(=O)c1ccc(S(=O)(=O)N2CCCc3ccccc32)cc1)c1nc2ccc(F)cc2s1,44.5% (active)
9,Clc1ccc(C2CC(c3cccs3)n3ncnc3N2)cc1Cl (stereo not given),18%
10,O=c1oc(-c2ccco2)nc2sc3c(c12)CCCCC3,3.45%
11,N/C(Cc1ccc([N+](=O)[O-])cc1)=N\OC(=O)COc1ccc2ccccc2c1,74.3% (active)
12,Cc1[nH][nH]c(=O)c1C(c1ccc(-c2ccc(Cl)cc2)o1)c1c(C)[nH][nH]c1=O,29%
13,CC(=O)Nc1ccc(/C=C/C(=O)c2ccccc2)cc1,36.3% (active)
14,COc1ccc(CS(=O)/C(Cl)=C(/Cl)C(=O)Nc2ccc(OC)nc2)cc1 (stereo not given),34.8% (active)
15,COc1ccc2nc(N3CCN(C(=O)c4ccc([N+](=O)[O-])o4)CC3)sc2c1,-0.8%
16,Cc1ccc(Oc2cnn(-c3ccccc3)c(=O)c2Br)cc1,41.2% (active)
17,CSc1ccc(S(=O)(=O)NCc2ccc(Cl)cc2)cc1,30.4% (active)
18,Cc1ccc(C(=O)CCC(=O)N(C)CC(=O)Nc2c(Cl)cccc2Cl)cc1,-3%
19,C=CCCC(=O)Nc1nc(C)c(-c2csc(Nc3ccc(Cl)cc3)n2)s1,19.9%
20,COc1ccc(S(=O)(=O)Nc2ccc(O)c(Sc3nc4ccccc4s3)c2)cc1,37% (active)
21,c1ccc(-c2nc(NCc3ccco3)c3ccccc3n2)cc1,42% (active)
22,C=CCNC(=S)N1CCN(CCN=Cc2c(C)[nH]n(-c3ccc([N+](=O)[O-])cc3)c2=O)CC1,27.4%
23,CC(C)c1cc(C(N)=O)c(NC(=O)c2cccc(COc3ccc(Br)cc3)c2)s1,26.9%
24,CC(C)c1nccn1S(=O)(=O)c1cc([N+](=O)[O-])ccc1Cl,28.7%

row,Compound,inhibition
1,COc1cc([N+](=O)[O-])ccc1NC(=O)COC(=O)CCOc1ccc(C)cc1,63.3% (active)
2,CCOc1ccccc1N1CCN(C(=O)c2ccc3[nH]c(C)c(C)c3c2)CC1,16.4%
3,COc1ccc2nc(NC(=O)[C@@H]3CCCN3C(=O)c3cccs3)sc2c1,19.9%
4,COc1ccc(NC(=S)N2N=CCC2c2ccccc2)cc1 (stereo not given),16.2%
5,Oc1c(CN2CCN(c3ccc(F)cc3)CC2)cc(Cl)c2cccnc12,32% (active)
6,O=C(c1ccc(CSc2ccccc2)cc1)N1CCCCCC1,26.4%
7,Cc1nn2c(c1-c1ccccc1)N=C(c1ccco1)CC2c1ccccc1 (stereo not given),28.9%
8,CCc1cc(C(N)=O)c(NC(=O)c2ccc(OC)cc2)s1,58.2% (active)
9,COC(=O)CCc1sc(Nc2ccc(Br)cc2)nc1-c1ccc(OC)cc1,19.9%
10,Cc1cc(C)nc(S/C=C/C(=O)c2ccccc2)n1,71% (active)
11,CC(=NCc1ccco1)c1c(C(F)(F)F)[nH]n(-c2nc3ccccc3s2)c1=O,63.5% (active)
12,COc1ccc(C(=O)Nc2ccccc2C(=O)N/N=C/c2ccc(O)c(OC)c2)cc1,91.6% (active)
13,CN(c1ccccc1)S(=O)(=O)c1ccc(NC(=O)COc2ccccc2)cc1,34.2% (active)
14,Nc1ccc(-c2nnc(-c3ccc(-c4ccccc4)cc3)o2)cc1,25.1%
15,C=CS(=O)c1sc(Cl)c(N2CCOCC2)c1[N+](=O)[O-] (stereo not given),83.8% (active)
16,CSc1nnc(NC(=O)c2nc(S(=O)(=O)Cc3ccc(C)cc3)ncc2Cl)s1,-0.5%
17,CSc1nnc2ccc(-c3ccc(C)cc3)nn12,24.9%
18,CC(=NCc1ccc2c(c1)OCO2)C1=C(O)c2ccccc2C1=O,40.3% (active)
19,CSC1=N/C(=C\C=C\c2cccs2)C(=O)S1,51.9% (active)
20,C#CCN1C(=O)C(O)(CC(=O)c2cc(OC)ccc2OC)c2ccccc21 (stereo not given),30.6%
21,COc1ccc2nc(/N=C(\N)NC(=O)Nc3ccccc3)nc(C)c2c1,51% (active)
22,COc1ccc(CCNc2cc(C)nc3c(-c4ccc(Cl)cc4)c(C)nn23)cc1OC,24%
23,S=c1[nH]nc(-c2cccnc2)n1/N=C/C(Cl)=C\c1ccccc1,33.9% (active)
